# According to PubChem BioAssay AID651864 (Broad Institute, 2012):
# Measured potencies and affinities stand elsewhere. Calls of active or inactive are those of the source. The rule behind the calls is not given here.
# Test: HeLa cell cytotoxicity, dose response, cytotoxicity control, 24 h, plate reader, powder samples, set 3 (AID 651864)
row,Structure (SMILES),outcome
1,O=C(NCc1ccc(-c2ccccc2)cc1)C1CCCC1,inactive
2,CCn1nnc(NCc2ccc(C)cc2)n1,inactive
3,O=C(Cc1cccc(F)c1)NC1CCCC1,inactive
4,CCn1nnnc1NCc1ccccc1N1CCCC1,inactive
5,CCCCn1nnnc1NCc1ccc(N2CCCC2)cc1,inactive
6,O=C(Cc1ccccc1OC(F)(F)F)NC1CCCC1,inactive
7,O=C(Cc1ccc(-c2ccccc2)cc1)NC1CC1,inactive
8,Fc1ccc(Cn2nnnc2NCc2ccc(N3CCCC3)cc2)cc1,inactive
9,O=C(Cc1ccccc1C(F)(F)F)NC1CCCC1,inactive
10,CCCn1nnnc1NCc1ccccc1Cl,inactive
11,CC1(NC(=O)Cc2ccc(-c3ccccc3)cc2)COC1,inactive
12,O=C(Cc1ccc(-c2ccccc2)cc1)NC1CCCC1,inactive
13,CC(C)NC(=O)Cc1ccc(-c2ccccc2)cc1,inactive
14,c1ccc(-n2nnnc2NCc2ccc(N3CCCC3)cc2)cc1,inactive
15,CS(=O)(=O)c1ccc(CC(=O)NC2CCCC2)cc1,inactive
16,COc1ccc(CC(=O)NC2CCCC2)cc1,inactive
17,c1ccc(Cn2nnnc2NCc2ccc(N3CCCC3)cc2)cc1,inactive
18,CCn1nnnc1NCc1cccc(N2CCCC2)c1,inactive
19,Cc1ccccc1CC(=O)NC1CCCC1,inactive
20,O=C(Cc1cccc(OC(F)(F)F)c1)NC1CCCC1,inactive
21,Cc1ccc(Cn2nnnc2NCc2ccc(N3CCCC3)cc2)cc1,inactive
22,Cn1nnnc1NCc1ccc(N2CCCC2)cc1,inactive
23,O=C(Cc1ccccc1Cl)NC1CCCC1,inactive
24,CCn1nnnc1NCc1ccc(C(C)C)cc1,inactive
